Mtb bLac sens – beta-lactam sensitization of Mtb H37Rv, H37Rv; M. tuberculosis H37Rv growth with meropenem, percent inhibition; inhibition, % at 25 µM; hit rate 0.27% among 330,000; AID 434955, 2010;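 note: growth measured after seven days incubation then overnight dye step; 0% = bacteria only wells and 100% = bacteria with antibiotic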
Sa RN4220 lethal – growth inhibition of S. aureus RN4220, primary screen, OD600; 16 h; inhibition, % (test concentration not listed); hit rate 0.33% among 330,000; in the data active = inhibition above about 85%;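 note: plate controls were untreated cells for no effect and reference antibiotic for full effect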
Vc quorum ag-1 – inducers of Vibrio cholerae quorum light production without autoinducers, primary screen, BH1578 luxS cqsA deficient, single point; hit rate 0.16% among 350,000; AID 588436, 2011; V. cholerae BH1578 lux reporter, luminescence, 6 h; activation, % at 18.7 µM; in the data active = activation mostly above about 9.7%, no sharp cut-off
ugtP null kill – growth inhibition of ugtP-null S. aureus, primary screen, RN4220 ugtP deletion, OD600 | 16 h | growth inhibition, % (concentration not given with the values) | hit rate 0.54% among 330,000 | AID 1259309, 2017; in the data active = growth inhibition above about 68%;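 note: plate controls were untreated wells for no effect and antibiotic for full effect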
PfHsp40 rescue – rescue of yeast from PfHsp40 toxicity, primary screen, S. cerevisiae, ATP luminescence | S. cerevisiae expressing PfHsp40, growth rescue | growth rescue, % at 12.5 µM | hit rate 0.68% among 340,000 | AID 504582, 2011; in the data active = growth rescue above about 28%, passing the limit was not always enough;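 note: yeast W303a lacking pdr1 and pdr3 grown in galactose medium; growth measured after three days at 30 °C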
Vc quorum ag-2 – V. cholerae lux activation without autoinducers – BH1578 luxS cqsA deficient, cherry-pick, plate reader, dose response. activation, % at 50 µM. 620 tested, under 10 active. V. cholerae BH1578 lux reporter, luminescence, 6 h. shares compounds with Vc quorum ag-1
HeLa 24h tox – HeLa cell cytotoxicity, dose response, cytotoxicity control, 24 h, dry powder; HeLa viability, CellTiter-Glo ATP luminescence; activity change, negative = cytotoxicity, % at 35 µM; 25 tested, under 10 active; shares compounds with Vc quorum ag-1;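 active = signal drop with fitted half-maximal concentration at or below twice the highest valid dose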
Starred values were filed as active, the others as inactive; i = inactive; x = not tested or not shown; + = active, no number. In the library only some 1.2% were active in any assay of this set; here they are far more common. Unless noted, the rule behind the calls is not given here.

SMILES | Mtb bLac sens | Sa RN4220 lethal | Vc quorum ag-1 | ugtP null kill | PfHsp40 rescue | Vc quorum ag-2 | others
CCOC(=O)c1cnc(SCC(=O)OCC(=O)NC2CCS(=O)(=O)C2)nc1N (stereo unspecified) | -9 | -3 | 32* | -3 | -1 | 1
O=C(CSc1nnc2ccccn12)c1ccc2c(c1)OCCO2 | -9 | 0 | + | 9 | 1 | i
CCCCCCCCN1C(CC(=O)OC)c2cc(C(F)(F)F)ccc2S1(=O)=O (stereo unspecified) | x | 5 | x | 7 | x | x
CCC(C)NC(=O)NC(Cc1ccccc1)C(=O)O (stereo unspecified) | x | 2 | x | -7 | x | x
COc1ccccc1CCN1CCCC(CN(C)C(=O)c2ccco2)C1 (stereo unspecified) | 3 | 1 | 14 | 12 | 0 | 0
Cn1cc(C(=O)c2cccc(Cl)c2)cc1C=NO | x | -2 | x | 0 | x | x
COCCN1C(=O)NC(c2ccccc2)C(C(=O)OC)C1C (stereo unspecified) | x | 5 | x | 3 | x | x
COC(=O)C1=C(c2ccc3ccccc3c2)C[C@@H]2CC[C@H]1N2C | 0 | x | i | x | 1 | x
Cc1cnc(C(=O)OCC(=O)NC(=O)NC(C)C)cn1 | -4 | 12 | 33* | 5 | 0 | 0
Cc1ccc2nc(N3C(=O)C(O)=C(C(=O)c4ccco4)C3c3cccs3)sc2c1 (stereo unspecified) | 12 | -1 | i | 11 | 0 | x
CCC(C)NC(=O)Cc1ccc(-c2ccccc2)cc1 (stereo unspecified) | 2 | -2 | + | 3 | 0 | i | HeLa 24h tox=-6
COc1cccc(CNC(=O)COC(=O)CN(C)S(=O)(=O)c2ccc(NC(C)=O)cc2)c1 | -9 | 3 | 12 | 11 | -1 | 0
COc1ccccc1NC(=O)COC(=O)c1ccc2c(c1)OCCO2 | 2 | 7 | 52* | 4 | -1 | 7
Cc1ccc(C(O)=C2C(=O)C(=O)N(c3cc(C)on3)C2c2cccc(Br)c2)cc1 (stereo unspecified) | x | 16 | x | 18 | x | x
CC(=O)Nc1ccc(SCC(Cc2ccccc2)N2CCC(C)CCC2=O)cc1 (stereo unspecified) | x | 10 | x | 2 | x | x
Cc1[nH]nc2c1C1(C(=O)N(Cc3ccc(Cl)cc3)c3ccccc31)C(C#N)=C(N)O2 (stereo unspecified) | 45 | 15 | -1 | -22 | 1 | x
CC(OC(=O)c1ccc(-n2cnnn2)cc1)C(=O)N(C)c1ccccc1 (stereo unspecified) | x | 2 | 14 | 2 | 0 | 1
Clc1ccc(/C=C/c2nc3ccccc3[nH]2)cc1 | 18 | 25 | x | -17 | -3 | x
CC#CCN1c2ccccc2[C@]23CC(C(=O)OC)N(C(=O)NCCBr)C2=NC(C(=O)OC)=C(C(=O)OC)C13 (stereo partly specified) | x | 7 | x | -2 | x | x
COc1cc(C=NNC(=O)CN2CCCCC2)ccc1OCc1ccc(Br)cc1 | x | 0 | x | 3 | x | x
Cc1ccc(S(=O)(=O)Nn2cnnc2)cc1 | -6 | 4 | i | 5 | 0 | x
O=C(CC1NC(=O)NC1=O)Nc1ccc(Cl)cc1 (stereo unspecified) | -3 | 2 | 7 | -7 | 0 | 0
O=C(Nc1ccc(S(=O)(=O)Nc2ncccn2)cc1)C1CC(=O)N(c2ccccc2)C1 (stereo unspecified) | x | 4 | 14 | 5 | 0 | 3
N#CCSc1ccccc1NC(=O)COC(=O)CCNC(=O)c1ccc([N+](=O)[O-])cc1 | x | 3 | 9 | 4 | 1 | 0
Cc1ccc(C)c(-n2c(Cc3cccs3)n[nH]c2=S)c1 | -4 | 15 | 13 | 0 | -1 | 0
O=C(NCc1ccccn1)c1ccc(CS(=O)(=O)Cc2ccc(Cl)cc2)o1 | -8 | 7 | 15* | 11 | -2 | 0
Cc1ccc(-c2nn(C(C)(C)C)c3ncnc(NS(=O)(=O)c4ccc([N+](=O)[O-])cc4)c23)cc1 | 36 | -3 | -1 | -3 | 2 | x
CC1CCC(C(C)C)C(OC(=O)COC(=O)c2ccc(N)cc2)C1 (stereo unspecified) | 4 | 5 | i | 83 | 2 | x
CS(=O)(=O)c1ccc([C@@H](O)[C@@H](CF)NC(=O)C(Cl)Cl)cc1 | -5 | x | -1 | x | 0 | x
Cc1cccc(C(=O)N2c3ccccc3C(=O)OC2c2ccc3c(c2)OCO3)c1 (stereo unspecified) | -2 | -3 | 32* | -6 | 0 | 4
